# Experimental data published in paper PMC7862700, “An all-to-all approach to the identification of sequence-specific readers for epigenetic DNA modifications on cytosine”.
# How the values were obtained:
# Assay in all cases: DAPPL (digital affinity profiling via proximity ligation, sequencing); 10 mM Tris-HCl pH 7.5, 50 mM NaCl, 1 mM DTT, 4% glycerol, room temperature, 30 min; GST-TFs on glutathione beads, 16-mer random dsDNA library, 0.1% formaldehyde crosslink after washing; high values mean tight binding
# [1] = target: T1, FEV (Homo sapiens, UniProt Q99581 1-238); conditions: protein: recombinant; tags: N-terminal GST; dsDNA, one strand shown
# T1 sequence: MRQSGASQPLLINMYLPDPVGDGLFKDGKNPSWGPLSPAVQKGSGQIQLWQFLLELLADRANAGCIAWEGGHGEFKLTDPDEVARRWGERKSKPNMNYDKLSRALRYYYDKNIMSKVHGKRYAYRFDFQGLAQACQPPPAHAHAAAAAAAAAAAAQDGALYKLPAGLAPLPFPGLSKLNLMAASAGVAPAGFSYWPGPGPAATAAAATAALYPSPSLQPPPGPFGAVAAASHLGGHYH
# In short: (§1)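 Yeast served to express human transcription factors as GST fusions, which were then captured on glutathione beads and labelled with DNA barcodes. Pooled with a tag-only sample, they were incubated with 200 nmole of a 16-mer random double-stranded DNA library for 30 min at room temperature in Tris/NaCl/DTT/glycerol buffer, washed, crosslinked with 0.1% formaldehyde, ligated by proximity, amplified by PCR and sequenced. Dividing each hexamer's read frequency for a factor by its frequency for the tag-only sample gives the binding signal.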
# [2] = target: ETV5 (Homo sapiens, UniProt P41161 1-510); conditions: protein: recombinant; tags: N-terminal GST; dsDNA, one strand shown
# In short: as §1
# [3] = target: HSF1 (Homo sapiens, UniProt Q00613 1-529); conditions: protein: recombinant; tags: N-terminal GST; chain copies: 3; dsDNA, one strand shown
# In short: as §1
# [4] = target: T2, SPIC (Homo sapiens, UniProt Q8N5J4 1-248); conditions: protein: recombinant; tags: N-terminal GST; dsDNA, one strand shown
# T2 sequence: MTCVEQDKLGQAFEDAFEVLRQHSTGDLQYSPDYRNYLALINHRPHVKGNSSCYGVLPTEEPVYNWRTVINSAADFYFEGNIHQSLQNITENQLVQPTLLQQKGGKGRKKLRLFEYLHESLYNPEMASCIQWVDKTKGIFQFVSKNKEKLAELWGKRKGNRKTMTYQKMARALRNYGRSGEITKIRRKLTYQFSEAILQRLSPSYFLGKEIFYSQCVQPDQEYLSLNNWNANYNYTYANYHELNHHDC
# In short: as §1
# [5] = target: ELF4 (Homo sapiens, UniProt Q99607 1-663); conditions: protein: recombinant; tags: N-terminal GST; dsDNA, one strand shown
# In short: as §1
# [6] = target: T3, ELK4 (Homo sapiens, UniProt P28324-2 1-405); conditions: protein: recombinant; tags: N-terminal GST; dsDNA, one strand shown
# T3 sequence: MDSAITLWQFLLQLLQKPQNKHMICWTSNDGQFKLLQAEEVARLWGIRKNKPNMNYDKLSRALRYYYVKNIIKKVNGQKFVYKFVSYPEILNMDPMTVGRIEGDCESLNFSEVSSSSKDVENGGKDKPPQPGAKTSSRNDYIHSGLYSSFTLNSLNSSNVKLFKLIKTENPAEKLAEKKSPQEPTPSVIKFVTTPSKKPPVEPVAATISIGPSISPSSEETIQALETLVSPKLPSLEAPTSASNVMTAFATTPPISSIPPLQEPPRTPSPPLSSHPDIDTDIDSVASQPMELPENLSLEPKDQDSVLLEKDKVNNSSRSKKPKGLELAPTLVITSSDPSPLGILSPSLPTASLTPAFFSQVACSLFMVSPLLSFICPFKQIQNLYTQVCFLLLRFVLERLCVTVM
# In short: as §1
# [7] = target: T4, ETV2 (Homo sapiens, UniProt O00321 1-342); conditions: protein: recombinant; tags: N-terminal GST; dsDNA, one strand shown
# T4 sequence: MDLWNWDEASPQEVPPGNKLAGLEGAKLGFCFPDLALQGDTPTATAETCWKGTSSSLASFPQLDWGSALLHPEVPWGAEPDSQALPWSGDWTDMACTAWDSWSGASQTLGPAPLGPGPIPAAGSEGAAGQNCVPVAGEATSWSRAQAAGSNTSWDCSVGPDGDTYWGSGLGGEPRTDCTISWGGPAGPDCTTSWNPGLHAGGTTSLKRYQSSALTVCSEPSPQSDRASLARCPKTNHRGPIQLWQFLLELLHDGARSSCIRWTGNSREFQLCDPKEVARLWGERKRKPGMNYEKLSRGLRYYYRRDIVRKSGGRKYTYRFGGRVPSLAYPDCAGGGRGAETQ
# In short: as §1
# [8] = target: T5, ELF3 (Homo sapiens, UniProt P78545 1-371); conditions: protein: recombinant; tags: N-terminal GST; dsDNA, one strand shown
# T5 sequence: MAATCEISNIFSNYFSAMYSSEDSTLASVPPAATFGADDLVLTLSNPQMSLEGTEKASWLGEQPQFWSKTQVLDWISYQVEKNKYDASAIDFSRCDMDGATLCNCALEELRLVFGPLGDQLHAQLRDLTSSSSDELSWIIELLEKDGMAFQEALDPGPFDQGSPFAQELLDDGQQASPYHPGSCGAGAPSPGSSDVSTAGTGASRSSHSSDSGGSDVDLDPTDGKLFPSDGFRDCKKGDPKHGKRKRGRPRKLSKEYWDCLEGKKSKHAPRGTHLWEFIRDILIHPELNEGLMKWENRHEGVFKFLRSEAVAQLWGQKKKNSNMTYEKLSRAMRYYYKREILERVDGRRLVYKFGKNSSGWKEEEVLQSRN
# In short: as §1
# [9] = target: ETV1 (Homo sapiens, UniProt P50549 1-477); conditions: protein: recombinant; tags: N-terminal GST; dsDNA, one strand shown
# In short: as §1
# [10] = target: T6, ERF (Homo sapiens, UniProt P50548 1-548); conditions: protein: recombinant; tags: N-terminal GST; dsDNA, one strand shown
# T6 sequence: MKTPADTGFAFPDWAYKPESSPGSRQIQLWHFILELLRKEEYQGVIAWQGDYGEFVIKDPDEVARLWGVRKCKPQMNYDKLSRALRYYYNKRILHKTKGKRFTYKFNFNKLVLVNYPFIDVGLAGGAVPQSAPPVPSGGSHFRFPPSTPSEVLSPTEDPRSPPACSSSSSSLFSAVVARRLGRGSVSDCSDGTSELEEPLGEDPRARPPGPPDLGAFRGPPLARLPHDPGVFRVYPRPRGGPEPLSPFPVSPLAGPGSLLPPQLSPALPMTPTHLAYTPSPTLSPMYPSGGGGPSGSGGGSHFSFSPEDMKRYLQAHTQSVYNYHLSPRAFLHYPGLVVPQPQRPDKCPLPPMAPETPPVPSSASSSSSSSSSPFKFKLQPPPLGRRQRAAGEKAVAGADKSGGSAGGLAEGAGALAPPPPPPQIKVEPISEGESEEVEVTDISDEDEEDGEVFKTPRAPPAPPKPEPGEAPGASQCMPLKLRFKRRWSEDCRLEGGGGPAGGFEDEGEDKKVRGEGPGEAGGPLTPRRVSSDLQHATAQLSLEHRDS
# In short: as §1
# [11] = target: T7, ETV3L (Homo sapiens, UniProt Q6ZN32 1-361); conditions: protein: recombinant; tags: N-terminal GST; dsDNA, one strand shown
# T7 sequence: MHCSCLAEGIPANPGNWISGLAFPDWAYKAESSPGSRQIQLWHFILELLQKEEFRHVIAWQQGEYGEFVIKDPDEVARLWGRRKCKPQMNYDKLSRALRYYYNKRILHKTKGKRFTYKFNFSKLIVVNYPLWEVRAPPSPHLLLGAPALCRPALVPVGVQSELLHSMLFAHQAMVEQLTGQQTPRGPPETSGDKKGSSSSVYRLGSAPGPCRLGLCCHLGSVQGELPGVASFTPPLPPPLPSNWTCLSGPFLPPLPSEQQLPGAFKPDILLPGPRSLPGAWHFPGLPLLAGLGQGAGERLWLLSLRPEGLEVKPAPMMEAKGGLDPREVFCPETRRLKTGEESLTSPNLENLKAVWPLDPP
# In short: as §1
# [12] = target: T8, ETS2 (Homo sapiens, UniProt P15036 1-469); conditions: protein: recombinant; tags: N-terminal GST; dsDNA, one strand shown
# T8 sequence: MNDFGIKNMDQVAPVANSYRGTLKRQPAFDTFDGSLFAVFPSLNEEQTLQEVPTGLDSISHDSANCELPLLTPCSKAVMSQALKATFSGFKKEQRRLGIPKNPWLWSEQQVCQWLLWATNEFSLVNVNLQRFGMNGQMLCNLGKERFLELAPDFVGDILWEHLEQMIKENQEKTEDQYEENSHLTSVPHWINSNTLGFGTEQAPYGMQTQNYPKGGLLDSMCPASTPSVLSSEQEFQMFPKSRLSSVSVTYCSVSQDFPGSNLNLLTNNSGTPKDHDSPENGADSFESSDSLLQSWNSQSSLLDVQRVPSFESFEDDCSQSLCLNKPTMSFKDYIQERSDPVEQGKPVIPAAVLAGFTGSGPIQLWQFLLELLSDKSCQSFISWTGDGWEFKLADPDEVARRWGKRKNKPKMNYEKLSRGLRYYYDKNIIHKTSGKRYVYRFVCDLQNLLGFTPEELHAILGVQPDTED
# In short: as §1
# [13] = target: T9, SPDEF (Homo sapiens, UniProt O95238 1-335); conditions: protein: recombinant; tags: N-terminal GST; dsDNA, one strand shown
# T9 sequence: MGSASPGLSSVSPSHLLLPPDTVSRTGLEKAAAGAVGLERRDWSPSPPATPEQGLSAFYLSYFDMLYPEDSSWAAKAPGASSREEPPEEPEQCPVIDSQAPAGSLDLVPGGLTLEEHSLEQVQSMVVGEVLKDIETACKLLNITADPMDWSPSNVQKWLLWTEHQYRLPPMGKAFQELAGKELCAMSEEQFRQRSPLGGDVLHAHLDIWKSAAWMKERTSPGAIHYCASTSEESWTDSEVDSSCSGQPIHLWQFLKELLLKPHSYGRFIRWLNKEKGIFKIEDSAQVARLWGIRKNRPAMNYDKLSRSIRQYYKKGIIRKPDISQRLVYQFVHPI
# In short: as §1
# [14] = target: T10, ELF5 (Homo sapiens, UniProt Q9UKW6-2 1-255); conditions: protein: recombinant; tags: N-terminal GST; dsDNA, one strand shown
# T10 sequence: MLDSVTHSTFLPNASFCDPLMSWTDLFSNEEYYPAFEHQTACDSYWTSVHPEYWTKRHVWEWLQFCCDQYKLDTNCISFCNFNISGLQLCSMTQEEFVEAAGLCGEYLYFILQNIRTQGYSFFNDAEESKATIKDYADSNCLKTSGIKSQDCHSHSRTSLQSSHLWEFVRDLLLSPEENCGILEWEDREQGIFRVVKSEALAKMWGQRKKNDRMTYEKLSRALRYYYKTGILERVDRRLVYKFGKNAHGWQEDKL
# In short: as §1
# [15] = target: ETV6 (Homo sapiens, UniProt P41212 1-452); conditions: protein: recombinant; tags: N-terminal GST; dsDNA, one strand shown
# In short: as §1
# ETV1, sequence (P50549 whole entry): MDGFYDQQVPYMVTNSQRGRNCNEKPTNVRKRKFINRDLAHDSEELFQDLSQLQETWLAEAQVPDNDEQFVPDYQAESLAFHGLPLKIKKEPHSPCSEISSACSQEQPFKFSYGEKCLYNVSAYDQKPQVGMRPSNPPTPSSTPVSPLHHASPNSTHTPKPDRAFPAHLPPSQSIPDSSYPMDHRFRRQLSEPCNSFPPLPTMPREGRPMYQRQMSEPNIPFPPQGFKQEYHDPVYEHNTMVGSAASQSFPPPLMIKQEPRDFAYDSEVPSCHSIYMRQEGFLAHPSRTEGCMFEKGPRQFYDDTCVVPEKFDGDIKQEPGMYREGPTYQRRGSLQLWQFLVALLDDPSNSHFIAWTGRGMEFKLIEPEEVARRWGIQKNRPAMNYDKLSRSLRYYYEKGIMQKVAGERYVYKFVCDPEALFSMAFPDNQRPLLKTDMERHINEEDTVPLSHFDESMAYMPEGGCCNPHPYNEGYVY
# ELF4, sequence (Q99607 whole entry): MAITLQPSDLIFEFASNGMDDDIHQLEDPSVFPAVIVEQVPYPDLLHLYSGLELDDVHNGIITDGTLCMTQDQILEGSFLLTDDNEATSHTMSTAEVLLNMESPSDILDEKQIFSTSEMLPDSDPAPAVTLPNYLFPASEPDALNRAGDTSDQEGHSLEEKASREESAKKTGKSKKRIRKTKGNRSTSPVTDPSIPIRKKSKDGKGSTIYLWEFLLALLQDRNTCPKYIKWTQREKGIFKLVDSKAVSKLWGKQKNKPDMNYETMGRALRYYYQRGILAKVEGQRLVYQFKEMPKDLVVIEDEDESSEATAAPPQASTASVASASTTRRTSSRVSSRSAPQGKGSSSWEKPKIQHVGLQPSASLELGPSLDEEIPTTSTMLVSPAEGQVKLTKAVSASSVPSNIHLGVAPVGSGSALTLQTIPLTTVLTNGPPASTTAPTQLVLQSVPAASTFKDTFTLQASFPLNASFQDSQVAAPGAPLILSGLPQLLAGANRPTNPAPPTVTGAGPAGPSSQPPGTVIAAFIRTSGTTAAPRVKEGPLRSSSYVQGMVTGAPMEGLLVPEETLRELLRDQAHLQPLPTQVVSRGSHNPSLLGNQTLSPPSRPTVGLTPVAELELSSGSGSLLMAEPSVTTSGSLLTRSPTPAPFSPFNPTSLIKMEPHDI
# ETV5, sequence (P41161 whole entry): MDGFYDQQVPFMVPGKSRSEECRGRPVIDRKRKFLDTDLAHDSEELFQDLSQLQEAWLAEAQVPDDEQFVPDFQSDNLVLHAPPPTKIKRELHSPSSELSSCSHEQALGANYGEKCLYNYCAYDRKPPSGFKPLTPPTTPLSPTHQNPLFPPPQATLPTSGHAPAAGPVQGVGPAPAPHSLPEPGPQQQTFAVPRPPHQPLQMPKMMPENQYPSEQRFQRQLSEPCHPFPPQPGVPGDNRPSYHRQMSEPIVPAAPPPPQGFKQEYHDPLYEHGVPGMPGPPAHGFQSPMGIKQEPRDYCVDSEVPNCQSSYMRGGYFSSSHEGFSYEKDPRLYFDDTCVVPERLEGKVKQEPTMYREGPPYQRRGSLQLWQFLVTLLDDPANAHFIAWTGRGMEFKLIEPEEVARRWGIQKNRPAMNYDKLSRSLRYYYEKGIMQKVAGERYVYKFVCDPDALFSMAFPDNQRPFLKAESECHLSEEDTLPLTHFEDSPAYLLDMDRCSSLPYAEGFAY
# HSF1, sequence (Q00613 whole entry): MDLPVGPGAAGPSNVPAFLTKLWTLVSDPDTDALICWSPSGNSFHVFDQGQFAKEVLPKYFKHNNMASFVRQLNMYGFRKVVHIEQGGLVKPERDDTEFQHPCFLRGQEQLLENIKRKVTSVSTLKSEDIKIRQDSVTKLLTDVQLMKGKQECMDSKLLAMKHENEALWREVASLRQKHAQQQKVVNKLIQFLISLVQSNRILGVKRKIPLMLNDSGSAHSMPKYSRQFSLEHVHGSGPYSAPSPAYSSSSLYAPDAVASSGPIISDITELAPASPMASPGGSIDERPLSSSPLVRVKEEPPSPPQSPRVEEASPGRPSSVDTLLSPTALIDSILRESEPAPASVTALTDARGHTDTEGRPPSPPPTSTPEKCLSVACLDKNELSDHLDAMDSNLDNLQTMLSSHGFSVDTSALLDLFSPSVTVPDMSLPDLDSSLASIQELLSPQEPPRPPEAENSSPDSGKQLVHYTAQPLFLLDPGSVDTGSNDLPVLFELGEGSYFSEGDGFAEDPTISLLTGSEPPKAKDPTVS
# ETV6, sequence (P41212 whole entry): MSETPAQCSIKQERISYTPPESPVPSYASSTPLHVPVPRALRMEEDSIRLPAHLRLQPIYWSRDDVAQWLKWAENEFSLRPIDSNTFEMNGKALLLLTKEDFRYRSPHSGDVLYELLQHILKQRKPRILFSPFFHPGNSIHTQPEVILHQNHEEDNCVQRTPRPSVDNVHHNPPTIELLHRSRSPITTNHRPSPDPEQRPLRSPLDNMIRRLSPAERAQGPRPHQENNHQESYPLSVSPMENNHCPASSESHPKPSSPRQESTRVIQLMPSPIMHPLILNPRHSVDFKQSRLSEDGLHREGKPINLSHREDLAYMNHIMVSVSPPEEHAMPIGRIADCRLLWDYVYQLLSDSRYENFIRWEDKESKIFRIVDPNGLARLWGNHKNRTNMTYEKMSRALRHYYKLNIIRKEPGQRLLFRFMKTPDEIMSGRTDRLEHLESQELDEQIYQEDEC
sequence,measurement,setting,value
CGCTAG,binding signal,[1],"1.06 fold enrichment (6-mer frequency, TF over GST control)"
same,binding signal,[2],"1.02 fold enrichment (6-mer frequency, TF over GST control)"
same,binding signal,[3],"1.29 fold enrichment (6-mer frequency, TF over GST control)"
same,binding signal,[4],"1.03 fold enrichment (6-mer frequency, TF over GST control)"
same,binding signal,[5],"1.11 fold enrichment (6-mer frequency, TF over GST control)"
same,binding signal,[6],"1.09 fold enrichment (6-mer frequency, TF over GST control)"
same,binding signal,[7],"1.19 fold enrichment (6-mer frequency, TF over GST control)"
same,binding signal,[8],"1.01 fold enrichment (6-mer frequency, TF over GST control)"
same,binding signal,[9],"1.03 fold enrichment (6-mer frequency, TF over GST control)"
same,binding signal,[10],"1.08 fold enrichment (6-mer frequency, TF over GST control)"
same,binding signal,[11],"1.06 fold enrichment (6-mer frequency, TF over GST control)"
same,binding signal,[12],"1.03 fold enrichment (6-mer frequency, TF over GST control)"
same,binding signal,[13],"1.08 fold enrichment (6-mer frequency, TF over GST control)"
same,binding signal,[14],"1.05 fold enrichment (6-mer frequency, TF over GST control)"
same,binding signal,[15],"1.04 fold enrichment (6-mer frequency, TF over GST control)"
